This passage reports outcome, Potency and activity change, negative = inhibition results from PubChem BioAssay (NCATS).

The target of assay [1] is Lysine-specific demethylase 5B (Homo sapiens) (UniProt Q9UGL1). Put plainly: Optimization screen for KDM5B Histone Demethylases FDH coupled qHTS against the LOPAC library (AID 1347166). In short, it runs like this:
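KDM5BDeltaAP (200nM final) preincubated 10 min with compound, then 12.5uM H3K4Me3, 25uM a-ketoglutarate, ascorbate, Fe(II), NAD+ and FDH added; 50mM HEPES pH 7.5, 0.01% Tween-20. NADH fluorescence (340/450 nm) change over 30 min, room temperature.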
Background: qHTS replaces the single test concentration by a dilution series.

The subject of assay [2] is Zika virus NS2B-NS3 protease (unlinked complex). Kind of assay: Primary screen GU Rhodamine qHTS for Zika virus inhibitors: Unlinked NS2B-NS3 protease assay (AID 1347159). Further: nearly all actives have a fitted effect of over 60% in size. The gist of the method: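 Noncovalent NS2B hydrophilic domain–NS3 protease domain complex (25 nM) preincubated 15 min at room temperature with compounds (up to 114 microM) in 10 mM Tris-HCl pH 8.0, 0.01% Tween 20; 1.5 microM Rhodamine110 substrate added, fluorescence change over 15 min fitted to Hill equation.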

Assay [3] concerns Zika virus NS2B-NS3 protease (linked construct). Kind of assay: Primary screen NINDS Rhodamine qHTS for Zika virus inhibitors (AID 1347160). Further: nearly all actives have a fitted effect of over 55% in size. Conditions: outcome: dose series up to 57.1 µM unless noted. In short, it runs like this: (§1)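 Purified linked NS2B-NS3 protease (NS2B hydrophilic domain joined to NS3 protease by flexible linker), 25 nM in 10 mM Tris-HCl pH 8.0, 0.01% Tween 20. Compounds titrated, 15 min preincubation at room temperature; 1.5 microM Rhodamine110 substrate, FITC fluorescence change over 15 min.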

Assay [4] is described as follows: Confirmatory screen NINDS Rhodamine qHTS for Zika virus inhibitors (AID 1347161). Further: nearly all actives have a fitted effect of over 60% in size. Further: potency means the concentration at half of the fitted maximal effect. On activity change, negative = inhibition: series mostly up to about 110 µM. In short, it runs like this: as §1
The nature of assay [5]: Vero cells viability qHTS for Zika virus inhibitors (AID 1347167). In short, it runs like this: (§2)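 Cells seeded at 2.5 x 10^5 cells/mL in DMEM with 4% FBS and attached overnight at 37 degrees C, then exposed to compound for 24 to 48 hours. Viability read as ATP content by CellTiter Glo luminescence.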
Assay [6] can be described thus: HepG2 cells viability qHTS for Zika virus inhibitors (AID 1347168). In short, it runs like this: as §2
Assay [7] in a line: Tertiary RLuc qRT-PCR qHTS assay for Zika virus inhibitors (AID 1347169). Further: top concentration of the series differs between compounds; nearly all actives have a fitted effect of over 55% in size. The gist of the method: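 Vero, 1,000 cells/well, o/n 37 C; cpd pinned in DMSO; ZIKV-RLuc Cambodian, MOI 1-2, 48-72 h 37 C; live-cell RLuc substrate, lum read at 1-1.5 h.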
Assay [8] concerns Zika virus NS2B-NS3 protease (linked). Put plainly: 384 well plate NINDS AMC confirmatory qHTS for Zika virus inhibitors (AID 1347163). Further: potency means the concentration at half of the fitted maximal effect; nearly all actives have a fitted effect of over 50% in size. In short, it runs like this: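 Linked NS2B-NS3 protease (final 5 nM, 30 nM or 60 nM) was preincubated with compounds (final up to 1 mM) for ~15 minutes. Ac-VKTGKR-AMC substrate (final 30 microM) then reacted for 25 minutes at room temperature in the dark. Fluorescence (ex 355/em 460 nm) was normalized to no-enzyme and no-inhibitor controls.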

Assay [9] deals with Zika virus NS2B-NS3 protease (linked construct). Put plainly: 384 well plate NINDS Rhodamine confirmatory qHTS for Zika virus inhibitors (AID 1347164).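 Further: fluorescence from protease cleavage of Ac-LKRR-rhodamine 110 substrate; top concentration of the series differs between compounds; nearly all actives have a fitted effect of over 65% in size.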 The gist of the method:
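Enzyme (final 5/30/60 nM) + cpd (DMSO), ~15 min; add Ac-LKRR-Rd 10 microM final; 25 min RT, dark; FI ex 485/em 538; normalized to no-enzyme, no-inhibitor ctrls; aprotinin intraplate ctrl.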

Several values for one entry are separate records, joined by “and”; a condition that tells them apart may be missing. Equal values may be shown once. Inconclusive results are not listed. Where a call stands in place of a potency, no number is given. Unmarked numbers belong to inactive results. Activity calls are given as the source filed them. The call rests on the fitted dose curve; in most records, active means well fitted curve in the direction sought with a large enough effect; inconclusive means small, poorly fitted or top-dose-only effect, or another doubt; inactive means no such curve, though single readings can be large; an effect the other way counts as inactive or inconclusive.

Sequence of Lysine-specific demethylase 5B (Homo sapiens) (Q9UGL1 whole entry, looked up): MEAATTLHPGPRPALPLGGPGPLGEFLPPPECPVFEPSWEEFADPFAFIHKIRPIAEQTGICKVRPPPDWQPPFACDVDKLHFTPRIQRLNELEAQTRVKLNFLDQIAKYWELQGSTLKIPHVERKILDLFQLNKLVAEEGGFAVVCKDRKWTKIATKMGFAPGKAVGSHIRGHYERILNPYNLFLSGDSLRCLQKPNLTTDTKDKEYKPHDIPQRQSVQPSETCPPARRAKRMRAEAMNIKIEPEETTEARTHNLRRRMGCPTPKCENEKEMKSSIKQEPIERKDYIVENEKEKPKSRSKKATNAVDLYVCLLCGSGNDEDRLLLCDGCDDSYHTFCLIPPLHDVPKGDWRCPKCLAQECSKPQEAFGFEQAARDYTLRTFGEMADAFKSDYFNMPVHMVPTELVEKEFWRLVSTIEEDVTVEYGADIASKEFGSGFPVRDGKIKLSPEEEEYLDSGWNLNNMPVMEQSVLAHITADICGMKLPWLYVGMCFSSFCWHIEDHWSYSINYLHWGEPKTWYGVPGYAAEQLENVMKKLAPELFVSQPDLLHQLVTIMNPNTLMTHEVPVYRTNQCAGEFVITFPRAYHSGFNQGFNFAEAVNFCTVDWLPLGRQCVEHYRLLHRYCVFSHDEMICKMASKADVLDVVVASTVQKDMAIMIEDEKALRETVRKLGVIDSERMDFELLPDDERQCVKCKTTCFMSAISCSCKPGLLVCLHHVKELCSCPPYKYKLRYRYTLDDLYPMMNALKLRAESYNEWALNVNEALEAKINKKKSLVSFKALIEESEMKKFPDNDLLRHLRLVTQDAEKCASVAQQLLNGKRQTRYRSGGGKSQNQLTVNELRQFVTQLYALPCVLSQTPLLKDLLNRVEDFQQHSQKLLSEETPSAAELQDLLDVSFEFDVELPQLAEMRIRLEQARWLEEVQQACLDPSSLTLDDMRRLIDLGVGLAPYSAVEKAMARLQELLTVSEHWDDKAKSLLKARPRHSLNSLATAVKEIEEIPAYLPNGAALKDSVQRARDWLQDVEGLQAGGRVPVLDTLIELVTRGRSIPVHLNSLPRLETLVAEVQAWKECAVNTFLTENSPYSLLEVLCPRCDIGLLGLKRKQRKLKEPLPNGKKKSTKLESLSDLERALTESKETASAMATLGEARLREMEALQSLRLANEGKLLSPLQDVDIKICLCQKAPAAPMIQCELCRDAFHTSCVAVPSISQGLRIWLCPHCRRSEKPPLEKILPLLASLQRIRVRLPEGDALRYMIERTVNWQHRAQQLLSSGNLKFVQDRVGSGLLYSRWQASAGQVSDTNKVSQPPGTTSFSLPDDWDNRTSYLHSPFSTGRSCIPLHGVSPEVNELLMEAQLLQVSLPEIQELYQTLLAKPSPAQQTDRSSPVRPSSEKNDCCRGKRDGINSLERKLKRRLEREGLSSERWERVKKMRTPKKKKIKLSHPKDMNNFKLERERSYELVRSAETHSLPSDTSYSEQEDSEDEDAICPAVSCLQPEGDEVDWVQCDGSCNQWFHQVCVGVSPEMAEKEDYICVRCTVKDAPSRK

In the case of `Clc1ccc2nsnc2c1NC1=NCCN1`, the compound was classed as inactive in assay [1].
As to `Nc1nnc(-c2cccc(Cl)c2Cl)c(N)n1`, the result in assay [1] was inactive.
In the case of `Cc1cc(C(C)(C)C)c(O)c(C)c1CC1=NCCN1`, the Potency entry in assay [2] is “inactive”. Moreover, the outcome in [3] and in assay [1] was inactive.
As to `Cc1ccc(-c2cc(C(F)(F)F)nn2-c2ccc(S(N)(=O)=O)cc2)cc1`, in assay [2], the Potency result was “inactive”. For the same compound, in assay [3], the compound was called inactive.
Take `CCOC(=O)Nc1ccc(NCc2ccc(F)cc2)nc1N`: the Potency result in assay [4], in assay [5] and in assay [7] was “inactive” throughout. Besides, the compound was classed as inactive in assay [6].
Take `CC(C)(C)C(=O)Oc1ccc(S(=O)(=O)Nc2ccccc2C(=O)NCC(=O)O)cc1`: the Potency result in assay [4], in assay [5] and in [7] was “inactive” in each case. Further, the outcome in [6] was inactive.
For the compound `C[C@H]1c2cccc(O)c2C(O)=C2C(=O)[C@]3(O)C(O)=C(C(N)=O)C(=O)[C@@H](N(C)C)[C@@H]3[C@@H](O)[C@@H]21`, the Potency was 62.1 µM (active) in assay [4] and 63.1 µM (active) in assay [8]. Further, the Potency entry in assay [5] is “inactive”. In assay [6], the result was inactive.
With `Cc1ccc(C(=O)Nc2ccc(S(=O)(=O)O)c3cc(S(=O)(=O)O)cc(S(=O)(=O)O)c23)cc1NC(=O)c1cccc(NC(=O)Nc2cccc(C(=O)Nc3cc(C(=O)Nc4ccc(S(=O)(=O)O)c5cc(S(=O)(=O)O)cc(S(=O)(=O)O)c45)ccc3C)c2)c1`, the Potency in assay [4] is 2.24 µM (active) and 2.51 µM (active); in assay [8], 7.94 µM (active). Further, the Potency result in assay [9] and in [7] was “inactive” in each case.
On to `O=c1c(O)c(-c2ccc(O)c(O)c2)oc2cc(O)cc(O)c12`, for which, in [4], the Potency was 50.1 µM (active). In [1], the call was inactive. For the same compound, the activity change, negative = inhibition in assay [7] is 52.3% [at 5.25 µM] and 65.1% [at 0.997 µM].
In the case of `CCCCc1oc2ccccc2c1C(=O)c1cc(I)c(OCCN(CC)CC)c(I)c1`, in assay [1], the compound was called inactive.
Take `COc1cc2nc(N3CCN(C(=O)c4ccco4)CC3)nc(N)c2cc1OC`: the Potency result in assay [4] and in assay [5] was “inactive” throughout. In assay [6], the result was inactive.
Take `CS(=O)(=O)Nc1ccc([N+](=O)[O-])cc1Oc1ccccc1`: the call in [1] was inactive.
Consider `Cc1ccccc1N1C(=O)c2cc(S(N)(=O)=O)c(Cl)cc2NC1C` (stereo not given), for which the Potency result in [4], in [5] and in [7] was “inactive” in each case. The outcome in [6] was inactive.
Regarding `CC1(C)O[C@H]2CC(=O)OC[C@]23[C@H]2CC[C@@]4(C)[C@H](c5ccoc5)OC(=O)[C@H]5O[C@]54[C@]2(C)C(=O)C[C@@H]13`, the Potency entry in [2] was “inactive”. In addition, in [3], the outcome was “inactive [at 33.1 µM]”.
For `Cn1ccc2cc3c(cc21)CCN3C(=O)Nc1cccnc1`, the Potency in assay [4] was 62.2 µM (active); in assay [8] it was 31.6 µM (active) and 178 µM (active). In addition, the Potency entry in assay [5] and in assay [7] was “inactive” in each case. The result in assay [6] was inactive.
With `CN(Cc1cnc2nc(N)nc(N)c2n1)c1ccc(C(=O)N[C@@H](CCC(=O)O)C(=O)O)cc1`, the Potency entry in [5] and in assay [7] was “inactive” each time. The result in assay [6] was inactive.
